This passage reports outcome and AC50 results from PubChem BioAssay (EPA / NIEHS).

A short description of assay [1]: CCTE_Shafer_MEA_acute_per_network_burst_spike_number_mean: CCTE's Neural Acute Assay for Average Number of Spikes in a Network Burst, Shafer Lab (AID 2284019). The method in brief:
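Rat primary cortical neurons on 48-well MEA at DIV 13 or 15, 37 C; compounds 0.03-40 uM, at least three wells each. 40-min baseline then 40-min exposure recording; percent change in mean spikes per network burst.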

Assay [2] can be described thus: CCTE_Shafer_MEA_acute_per_network_burst_spike_number_std: CCTE's Neural Acute Assay for Standard Deviation of Number of Spikes in a Network Burst, Shafer Lab (AID 2284020).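 Further: fitted for decrease in spike-number SD versus DMSO so actives lower it.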 The method in brief: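 Rat primary cortical neurons on 48-well MEA (16 electrodes/well), treated DIV 13 or 15 at 0.03-40 uM, ≥3 wells per compound. 40 min recordings at 37 C before and after dosing; value is percent change in network-burst spike-number SD, negative direction vs DMSO.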

Assay [3] can be described thus: CCTE_Shafer_MEA_acute_per_network_burst_electrodes_number_mean: CCTE's Neural Acute Assay for Mean Number of Electrodes in a Network Burst, Shafer Lab (AID 2284021).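 Further: curves fitted for decreases only so hits reduce electrodes per burst.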 The method in brief:
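Rat primary cortical neurons on 48-well MEAs, DIV 13 or 15, were treated at 0.03-40 uM. Spikes were detected at 8x rms noise and recorded at 37 C. The mean electrodes per network burst in a 40 min exposure recording was expressed as percent change from a 40 min baseline.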

The nature of assay [4]: CCTE_Shafer_MEA_acute_network_burst_percentage: CCTE's Neural Acute Assay for Percentage of Network Bursts, Shafer Lab (AID 2284022).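 Further: curves fitted for loss so actives lower network burst percentage.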 Put shortly:
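Rat primary cortical neuron networks on 48-well MEA plates, DIV 13 or 15, treated acutely with compound (0.03-40 uM, at least three wells). Percent of spikes within network bursts compared between 40-min recordings before and during exposure at 37 C, expressed as percent change.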

Assay [5] in a line: CCTE_Shafer_MEA_acute_cross_correlation_area: CCTE's Neural Acute Assay for Area of Cross Correlation, Shafer Lab (AID 2284024).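 Further: curves fitted for loss of cross-correlation area so actives lower synchrony.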 The method in brief:
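Rat primary cortical neurons on 48-well MEA, DIV 13 or 15; compounds 0.03-40 uM. Baseline and post-exposure 40 min recordings at 37 C; percent change in area under pooled inter-electrode cross-correlation near zero lag, relative to DMSO.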

The nature of assay [6]: CCTE_Shafer_MEA_acute_cross_correlation_HWHM: CCTE's Neural Acute Assay for Cross Correlation at Half Width at Half Maximum, Shafer Lab (AID 2284026).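 Further: hits are a decrease in cross-correlogram half width relative to DMSO.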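 On outcome: spontaneous network firing of rat primary cortical neurons on multiwell microelectrode arrays.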 Put shortly: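 Rat primary cortical neurons on 48-well MEA plates; 40-min baseline and 40-min post-exposure recordings at 37 C on DIV 13 or 15, compounds 0.03-40 uM. Spikes detected at 8x rms noise; percent change in cross-correlogram HWHM per well vs baseline.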

Assay [7] can be described thus: CCTE_Shafer_MEA_acute_synchrony_index: CCTE's Neural Acute Assay for Synchrony, Shafer Lab (AID 2284027).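 Further: fitted for loss of signal so actives lower synchrony relative to DMSO.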 Put shortly:
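Readout is percent change in the unitless network synchrony index (0 low, 1 high) between a 40-min baseline and a 40-min recording in compound. Cultures were primary rat cortical neurons on MEAs, treated at 0.03-40 uM on DIV 13 or 15.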

In assay [8] the target is Estrogen receptor (Homo sapiens) (UniProt P03372). Briefly: CCTE_Deisenroth_AIME_384WELL_LUC_Active: CCTE's 384-well Estrogen Receptor Transactivation Assay with AIME metabolic competence (ERTA luciferase; metabolism positive), Deisenroth Lab (AID 2284030; active means hit-call score of the fitted dose curve at least 0.9, where 1 is the maximum). The method in brief: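 Chemicals (10-point, 0.002-200 uM) were first incubated 2 hours with alginate-immobilized induced male Sprague Dawley rat liver S9. The conditioned medium was then applied to VM7Luc4E2 cells for 24 hours, with ER luciferase induction read by luminescence relative to 17beta-estradiol.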
Estrogen receptor (Homo sapiens), sequence (P03372 whole entry, looked up): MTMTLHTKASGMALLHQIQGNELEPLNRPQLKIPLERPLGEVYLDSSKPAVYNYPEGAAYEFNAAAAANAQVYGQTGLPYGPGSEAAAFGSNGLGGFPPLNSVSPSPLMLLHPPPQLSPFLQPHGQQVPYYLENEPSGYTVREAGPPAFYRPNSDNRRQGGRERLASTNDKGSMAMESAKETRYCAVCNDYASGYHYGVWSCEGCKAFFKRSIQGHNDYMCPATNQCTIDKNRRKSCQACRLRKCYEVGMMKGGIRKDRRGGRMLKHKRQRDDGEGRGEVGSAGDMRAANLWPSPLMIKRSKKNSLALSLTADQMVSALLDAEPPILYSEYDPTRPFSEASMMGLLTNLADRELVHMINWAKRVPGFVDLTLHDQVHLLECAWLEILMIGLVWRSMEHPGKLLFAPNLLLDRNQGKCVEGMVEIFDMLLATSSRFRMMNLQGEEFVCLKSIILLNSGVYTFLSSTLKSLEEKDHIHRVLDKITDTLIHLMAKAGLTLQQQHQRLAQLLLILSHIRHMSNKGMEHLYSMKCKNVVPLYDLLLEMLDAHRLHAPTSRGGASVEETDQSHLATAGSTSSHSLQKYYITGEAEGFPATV

Assay [9] in a line: CCTE_Shafer_MEA_dev_firing_rate_mean: CCTE's Neural Network Formation Assay for Mean Firing Rate, Shafer Lab (AID 2284031).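 On AC50: curve fitted for loss of firing so AC50 reflects decreased mean firing rate.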 The method in brief:
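Rat primary cortical neurons were seeded on multielectrode arrays and treated from plating through day 12, with redosing at each feed. Spontaneous spiking was recorded four times; mean firing rate AUC was fitted downward against DMSO.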

A short description of assay [10]: CCTE_Shafer_MEA_dev_per_burst_spike_percent: CCTE's Neural Network Formation Assay for Percent of Spikes in a Burst, Shafer Lab (AID 2284032).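 On AC50: fitted as a decrease in burst spike percentage below DMSO baseline.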 Put shortly: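 Rat primary cortical neurons on 16-electrode MEA wells, dosed from plating day 0 for 12 days with renewal on DIV 5 and 9; spikes-in-bursts percentage averaged over bursting electrodes, collapsed as AUC across days 5, 7, 9, 12; loss direction versus DMSO.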

Assay [11] in a line: CCTE_Deisenroth_AIME_384WELL_CTox_Active: Cytotoxicity Assessment (CTOX) in CCTE's 384-well Estrogen Receptor Transactivation Assay with AIME metabolic competence (metabolism positive), Deisenroth Lab (AID 2284037; active means hit-call score of the fitted dose curve at least 0.9, where 1 is the maximum;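 further: chemicals first conditioned 2 h by alginate-bound induced rat liver S9 before cells; activity means signal loss indicating cell death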). The method in brief: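 Chemicals pre-incubated 2 hours with alginate-immobilised phenobarbital/beta-naphthoflavone-induced male Sprague Dawley rat liver S9, then conditioned medium applied 24 hour to VM7Luc4E2 cells. Viability by fluorogenic protease substrate; 10-point series 0.002 - 200 uM.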

For assay [12], the target named is Estrogen receptor (Homo sapiens) (UniProt P03372). Briefly: CCTE_Deisenroth_AIME_384WELL_LUC_Inactive: CCTE's 384-well Estrogen Receptor Transactivation Assay without AIME metabolic competence (ERTA luciferase; metabolism negative), Deisenroth Lab (AID 2284038; active means hit-call score of the fitted dose curve at least 0.9, where 1 is the maximum;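 further: hits raise estrogen receptor luciferase signal so potencies reflect agonists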). The method in brief: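 Metabolism-negative mode: chemicals (10-point, 0.002–200 uM) held 2 h with alginate-water microspheres, then conditioned medium applied to VM7Luc4E2 cells for 24 h. Luciferase induction referenced to 17beta-estradiol.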

Assay [13] in a line: CCTE_Deisenroth_AIME_384WELL_CTox_Inactive: Cytotoxicity Assessment (CTOX) in CCTE's 384-well Estrogen Receptor Transactivation Assay without AIME metabolic competence (metabolism negative), Deisenroth Lab (AID 2284039; active means hit-call score of the fitted dose curve at least 0.9, where 1 is the maximum;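 further: cell viability via live-cell protease substrate cleaved to fluorescent probe; cells exposed 24 h to medium preincubated 2 h with alginate-water beads without S9; loss of fluorescence signal means loss of viability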). Put shortly:
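VM7Luc4E2 human breast cells received conditioned medium from a 2 h incubation of chemical with alginate-water microspheres (no S9), then were exposed 24 h. Viability was read as protease-substrate cleavage to a fluorescent probe; loss of signal was fitted bidirectionally over 0.002–200 uM.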

Assay [14] is described as follows: CCTE_Shafer_MEA_dev_active_electrodes_number: CCTE's Neural Network Formation Assay for Number of Active Electrodes, Shafer Lab (AID 2284040; active means hit-call score of the fitted dose curve at least 0.9, where 1 is the maximum;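 on AC50: potency for loss of active electrodes versus DMSO so lower counts are hits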). Put shortly:
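Primary rat cortical neurons on 16-electrode MEA wells, exposed from day 0 through day 12 with compound renewed at DIV 5 and 9 feeds. Active electrodes (mean firing ≥5 spikes/min) counted at DIV 5, 7, 9, 12; trapezoidal AUC across days, loss-of-signal versus DMSO.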

In assay [15] the target is Estrogen receptor (Homo sapiens) (UniProt P03372). Put plainly: CCTE_Deisenroth_AIME_384WELL_LUC_Shift: CCTE's 384-well Estrogen Receptor Transactivation Assay with AIME metabolic competence data shift (ERTA luciferase; difference in metabolism positive and negative), Deisenroth Lab (AID 2284041).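 Further: shift is response with S9 minus without S9 so positive means metabolism raised ER signal.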 The method in brief: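 Chemicals (0.002–200 uM, 10 points) pre-incubated 2 h with alginate-encapsulated induced male Sprague Dawley rat liver S9 or S9-free, then medium applied 24 h to VM7Luc4E2 cells; luciferase. Endpoint is per-concentration difference, S9-positive minus negative.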

A short description of assay [16]: CCTE_Shafer_MEA_dev_bursting_electrodes_number: CCTE's Neural Network Formation Assay for Number of Bursting Electrodes, Shafer Lab (AID 2284043; active means hit-call score of the fitted dose curve at least 0.9, where 1 is the maximum;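 on AC50: potency is for loss of bursting electrodes relative to DMSO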). The method in brief: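 Primary rat cortical neurons plated on 16-electrode MEA wells, exposed from day 0 with compound renewed at DIV 5 and 9. Electrodes bursting ≥1 burst per 2 min counted on days 5, 7, 9 and 12; trapezoidal AUC across days, fitted for loss versus DMSO.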

Each structure is given as a SMILES string. “And” between values parts separate entries of the source, which are not always exact repeats. Equal values may be shown once. Results filed as inconclusive are left out. The source made the active and inactive calls. How the source made its calls, unless noted: active means hit-call score of the fitted dose curve at least 0.9, where 1 is the maximum; inactive means score below 0.9.

A word on the AC50: it is the concentration giving half of the maximal activity seen.

Regarding `CCOC(=O)C(C)OC(=O)c1cc(Oc2ccc(C(F)(F)F)cc2Cl)ccc1[N+](=O)[O-]` (stereo unspecified), the call in [1], in [2], in assay [3], in assay [4], in assay [5] and in [6] was inactive. Moreover, the molecule was classed as inactive in assay [7], in [8], in assay [9], in [10], in assay [11] and in assay [12]. Further, the call in assay [14], in [15] and in assay [16] was inactive. Further, the AC50 in assay [13] was 100 µM (active).
On to `CC(C)N1C(=O)c2ccccc2NS1(=O)=O`, for which the outcome in assay [1], in assay [2], in assay [3], in assay [4], in assay [5] and in assay [6] was inactive. Further, the call in assay [7], in [8], in assay [12] and in assay [15] was inactive.
On to `CNC(=O)Oc1cccc2ccccc12`, for which the molecule was classed as inactive in assay [1], in assay [2], in assay [3], in assay [4], in assay [5] and in assay [6]. Moreover, the call in assay [7] and in assay [9] was inactive. Besides, the half-maximal activity concentration (AC50) in [10], in [14] and in assay [16] was 15 µM (active) in each case.
For `COCC(=O)N(c1c(C)cccc1C)C(C)C(=O)OC` (stereo unspecified), the result in assay [1], in assay [2], in assay [3], in assay [4], in assay [5] and in assay [6] was inactive. In addition, the call in assay [7] was inactive.
Take `CO/N=C(/C1=NOCCO1)c1ccccc1Oc1ncnc(Oc2ccccc2Cl)c1F`: the result in assay [1], in assay [2], in [3], in [4], in assay [5] and in [15] was inactive. For the same molecule, the half-maximal activity concentration (AC50) is 20 µM (active) in assay [6]; 20 µM (active) in assay [7]; 589 nM (active) and 960 nM (active) in [9]; 1.75 µM (active) and 1.24 µM (active) in assay [10]; 32.8 µM (active) in assay [11]; 15.3 µM (active) in assay [13]. Also, the AC50 was 1.2 µM (active) and 1.05 µM (active) in [14]; 968 nM (active) and 1.02 µM (active) in assay [16].
Consider `COC(=O)N(C(=O)N1CO[C@@]2(C(=O)OC)Cc3cc(Cl)ccc3C2=N1)c1ccc(OC(F)(F)F)cc1`, for which the molecule was called inactive in [1], in assay [2], in assay [3], in assay [4], in [5] and in [9]. Moreover, the molecule was called inactive in assay [11], in [13] and in assay [15]. Also, the AC50 in [6] is 24.3 µM (active); in assay [7], 26.6 µM (active); in assay [10] it was 23.1 µM (active); in [14] it was 21.2 µM (active); in [16], 15 µM (active).
As to `OC(c1ccc(Cl)cc1)(c1ccc(Cl)cc1)C(Cl)(Cl)Cl`, the call in assay [1] and in assay [5] was inactive. Moreover, the concentration at half-maximal activity (AC50) is 20 µM (active) in assay [2]; 20 µM (active) in [3]; 20 µM (active) in [4]; 5.32 µM (active) in assay [6]; 8.65 µM (active) in assay [7].
`Cn1c(-c2ccccc2)cc(-c2ccccc2)[n+]1C`: the call in assay [1], in [2] and in assay [5] was inactive. For the same molecule, the half-maximal activity concentration (AC50) was 20 µM (active) in [3], 28 µM (active) in assay [4], 20 µM (active) in [6] and 36.8 µM (active) in assay [7].
